# Experimental data from the supplement of paper PMC6522484.
# ± gives the standard deviation of the averaged measurements.
# Tests used:
# DLD1 [1] = assay: cell viability (CellTiter-Glo) relative to plate median (fraction of plate median); higher = more viable cells; details: 5 µM; treatment time 24 h; reporter: 7TFP
# Outline: (§1)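 Colorectal cancer lines with stably integrated lentiviral TCF/Wnt firefly luciferase reporters received library compounds at a final 5 µM, 24 h after seeding into 384-well plates, for a 24 h exposure. Reported figures are plate-median-normalised firefly luciferase or CellTiterGlo luminescence per well. They average two independent replicates.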
# HCT116 [2] = assay: as above; details: 5 µM; treatment time 24 h; reporter: TCF4/Wnt
# Outline: as §1
# SW480 [3] = assay: as above; details: 5 µM; treatment time 24 h; reporter: 7TFP
# Outline: as §1
# DLD1 [4] = assay: TCF/Wnt firefly luciferase reporter signal relative to plate median (fraction of plate median); higher = higher Wnt reporter signal; details: 5 µM; treatment time 24 h; reporter: 7TFP
# Outline: as §1
# SW480 [5] = assay: as above; details: 5 µM; treatment time 24 h; reporter: 7TFP
# Outline: as §1
# DLD1 [6] = assay: cell viability (CellTiter-Glo) relative to plate median (fraction of plate median); higher = more viable cells; details: 10 µM, treatment time 24 h
# Outline: (§2)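 Each value averages two independent replicates in which the well signal was normalised to the plate median (webcellHTS2, additive, without log transformation). The signal was firefly luciferase or CellTiterGlo luminescence, read on parallel plates with a Tecan F500. The cells were colorectal cancer lines with stable lentiviral TCF/Wnt firefly luciferase reporters in 384-well plates, dosed 24 h after seeding with kinase inhibitor library compounds at a final 10 µM for 24 h.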
# HCT116 [7] = assay: as above; details: 10 µM; treatment time 24 h; reporter: TCF4/Wnt
# Outline: as §2
# SW480 [8] = assay: as above; details: 10 µM; treatment time 24 h; reporter: 7TFP
# Outline: as §2
# DLD1 [9] = assay: TCF/Wnt firefly luciferase reporter signal relative to plate median (fraction of plate median); higher = higher Wnt reporter signal; details: 10 µM, treatment time 24 h
# Outline: as §2
# HCT116 [10] = assay: as above; details: 10 µM; treatment time 24 h; reporter: TCF4/Wnt
# Outline: as §2
# SW480 [11] = assay: as above; details: 10 µM; treatment time 24 h; reporter: 7TFP
# Outline: as §2
structure (smiles),measurement,setting,value
CC1(C)CCC[C@]2(C)[C@@H]3[C@H]1[C@@H](O)[C@@]2(C)C[C@H]3O,cell viability,DLD1 [1],1.005 ± 0.0071
same,cell viability,HCT116 [2],0.991 ± 0.11
same,cell viability,SW480 [3],1.12 ± 0.014
same,TCF/Wnt firefly luciferase reporter signal,DLD1 [4],0.981 ± 0.023
same,TCF/Wnt firefly luciferase reporter signal,SW480 [5],1.13 ± 0.014
CN1CCN(c2ccc3nc(-c4c(N)c5c(F)cccc5[nH]c4=O)[nH]c3c2)CC1 [Dovitinib Dilactic acid (TKI258 Dilactic acid)],cell viability,DLD1 [6]; reporter: 7TFP,0.857 ± 0.19
same,cell viability,DLD1 [6]; reporter: TCF4/Wnt,0.956 ± 0.041
same,cell viability,HCT116 [7],0.967 ± 0.13
same,cell viability,SW480 [8],1.17 ± 0.035
same,TCF/Wnt firefly luciferase reporter signal,DLD1 [9]; reporter: 7TFP,1.1 ± 0.099
same,TCF/Wnt firefly luciferase reporter signal,DLD1 [9]; reporter: TCF4/Wnt,1.16 ± 0.16
same,TCF/Wnt firefly luciferase reporter signal,HCT116 [10],0.784 ± 0.52
same,TCF/Wnt firefly luciferase reporter signal,SW480 [11],1.09 ± 0.69
C=CC(=O)Nc1cc2c(Nc3ccc(F)c(Cl)c3)ncnc2cc1OCCCN1CCOCC1 [CI-1033 (Canertinib)],cell viability,DLD1 [6]; reporter: 7TFP,0.868 ± 0.016
same,cell viability,DLD1 [6]; reporter: TCF4/Wnt,0.854 ± 0.068
same,cell viability,HCT116 [7],0.968 ± 0.059
same,cell viability,SW480 [8],1.03 ± 0.035
same,TCF/Wnt firefly luciferase reporter signal,DLD1 [9]; reporter: 7TFP,0.353 ± 0.013
same,TCF/Wnt firefly luciferase reporter signal,DLD1 [9]; reporter: TCF4/Wnt,0.601 ± 0.096
same,TCF/Wnt firefly luciferase reporter signal,HCT116 [10],1 ± 0.19
same,TCF/Wnt firefly luciferase reporter signal,SW480 [11],0.771 ± 0.32
CC(C)=CCc1c(O)cc2oc(C)cc(=O)c2c1O,cell viability,DLD1 [1],1 ± 0.036
same,cell viability,HCT116 [2],0.981 ± 0.055
same,cell viability,SW480 [3],1 ± 0.024
same,TCF/Wnt firefly luciferase reporter signal,DLD1 [4],0.869 ± 0.15
same,TCF/Wnt firefly luciferase reporter signal,SW480 [5],0.943 ± 0.095
c1ccc2c(CC3=NCCN3)cccc2c1,cell viability,DLD1 [1],1.11 ± 0.035
same,cell viability,HCT116 [2],1.09 ± 0.028
same,cell viability,SW480 [3],1.09 ± 0.035
same,TCF/Wnt firefly luciferase reporter signal,DLD1 [4],1.07 ± 0.12
same,TCF/Wnt firefly luciferase reporter signal,SW480 [5],0.984 ± 0.11
COc1cccc2c1CCC1=CC(=O)CC[C@@]12C,cell viability,DLD1 [1],1.09 ± 0.099
same,cell viability,HCT116 [2],1.004 ± 0.0085
same,cell viability,SW480 [3],1.03 ± 0.021
same,TCF/Wnt firefly luciferase reporter signal,DLD1 [4],0.944 ± 0.073
same,TCF/Wnt firefly luciferase reporter signal,SW480 [5],0.967 ± 0.1
CC(=O)O[C@]1(C)CC[C@@]23C[C@H]1C(C)(C)[C@@H]2CC[C@H]3C,cell viability,DLD1 [1],0.986 ± 0.035
same,cell viability,HCT116 [2],0.918 ± 0.033
same,cell viability,SW480 [3],1 ± 0.067
same,TCF/Wnt firefly luciferase reporter signal,DLD1 [4],1.05 ± 0.086
same,TCF/Wnt firefly luciferase reporter signal,SW480 [5],0.934 ± 0.017
CCCN(CCC)S(=O)(=O)c1ccc(C(=O)O)cc1,cell viability,DLD1 [1],1.03 ± 0.054
same,cell viability,HCT116 [2],1.1 ± 0.078
same,cell viability,SW480 [3],1.1 ± 0.078
same,TCF/Wnt firefly luciferase reporter signal,DLD1 [4],1.12 ± 0.21
same,TCF/Wnt firefly luciferase reporter signal,SW480 [5],1.115 ± 0.0071
O=C1C[C@@H](c2ccc(O)cc2)Oc2cc(O)cc(O)c21,cell viability,DLD1 [1],1.045 ± 0.0071
same,cell viability,HCT116 [2],1.055 ± 0.0071
same,cell viability,SW480 [3],1.03
same,TCF/Wnt firefly luciferase reporter signal,DLD1 [4],1.015 ± 0.0071
same,TCF/Wnt firefly luciferase reporter signal,SW480 [5],1.04 ± 0.021
CCS(=O)(=O)c1cccc(-c2cc(C(=O)NC3CCN(C)CC3)c(C)c3[nH]c4ncc(C)cc4c23)c1,cell viability,DLD1 [6]; reporter: 7TFP,1.06 ± 0.071
same,cell viability,DLD1 [6]; reporter: TCF4/Wnt,1.1 ± 0.057
same,cell viability,HCT116 [7],0.522 ± 0.23
same,cell viability,SW480 [8],0.965 ± 0.026
same,TCF/Wnt firefly luciferase reporter signal,DLD1 [9]; reporter: 7TFP,1.25 ± 0.078
same,TCF/Wnt firefly luciferase reporter signal,DLD1 [9]; reporter: TCF4/Wnt,1.215 ± 0.0071
same,TCF/Wnt firefly luciferase reporter signal,HCT116 [10],0.565 ± 0.24
same,TCF/Wnt firefly luciferase reporter signal,SW480 [11],0.834 ± 0.1
CC1=C(/C=C/C(C)=C/C=C/C(C)=C/C(=O)O)C(C)(C)CCC1,cell viability,DLD1 [1],0.9525 ± 0.0078
same,cell viability,HCT116 [2],0.973 ± 0.067
same,cell viability,SW480 [3],0.994 ± 0.052
same,TCF/Wnt firefly luciferase reporter signal,DLD1 [4],0.912 ± 0.037
same,TCF/Wnt firefly luciferase reporter signal,SW480 [5],0.889 ± 0.018
CC[C@H](C)[C@@H]1NC(=O)[C@H](C)NC1=O [Cyclo(alanylisoleucyl)],cell viability,DLD1 [1],1.05 ± 0.12
same,cell viability,HCT116 [2],1.165 ± 0.0071
same,cell viability,SW480 [3],1.07 ± 0.014
same,TCF/Wnt firefly luciferase reporter signal,DLD1 [4],1.05 ± 0.028
same,TCF/Wnt firefly luciferase reporter signal,SW480 [5],0.992 ± 0.15
NC[C@H]1O[C@H](O[C@H]2[C@H](O[C@@H]3O[C@H](CO)[C@@H](O)[C@H]3O)[C@@H](O)[C@H](N)C[C@@H]2N)[C@H](N)[C@@H](O)[C@@H]1O,cell viability,DLD1 [1],0.955 ± 0.018
same,cell viability,HCT116 [2],0.996 ± 0.0014
same,cell viability,SW480 [3],0.962 ± 0.0014
same,TCF/Wnt firefly luciferase reporter signal,DLD1 [4],1.04 ± 0.057
same,TCF/Wnt firefly luciferase reporter signal,SW480 [5],0.994 ± 0.023
